From PubChem BioAssay (NCATS)
Results filed as inconclusive are left out. Entries that show only a call come without a potency. The source made the active and inactive calls. The call rests on the fitted dose curve; in most records, active means well fitted inhibition curve with a large enough effect; inconclusive means small, poorly fitted or top-dose-only effect; inactive means flat fitted curve, though single readings scatter.

Legend:
Assay in all cases: qHTS profiling for inhibitors of Plasmodium falciparum proliferation (AID 504749); further: nearly all actives have a fitted effect of over 60% in size
Conditions in all cases: P. falciparum in erythrocytes, SYBR Green DNA, 72 h; series mostly up to 28.7 µM
CP247 = tested on: CP247
Procedure, shortened: (§1)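 Quantitative HTS: compounds pinned into medium, infected erythrocytes added (0.3% parasitemia, 2.5% hematocrit), 72 h culture at 37 C under 5% CO2. Saponin/Triton lysis with SYBR Green I, overnight RT, then fluorescence read.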

CP250 = tested on: CP250
Procedure, shortened: as §1

CP252 = tested on: CP252
Procedure, shortened: as §1

CP256 = tested on: CP256
Procedure, shortened: as §1

CP260 = tested on: CP260
Procedure, shortened: as §1

CP262 = tested on: CP262
Procedure, shortened: as §1

CP265 = tested on: CP265
Procedure, shortened: as §1

CP266 = tested on: CP266
Procedure, shortened: as §1

CP268 = tested on: CP268
Procedure, shortened: as §1

CP269 = tested on: CP269
Procedure, shortened: as §1

CP286 = tested on: CP286
Procedure, shortened: as §1

CP291 = tested on: CP291
Procedure, shortened: as §1

CP297 = tested on: CP297
Procedure, shortened: as §1

CP305 = tested on: CP305
Procedure, shortened: as §1

CP315 = tested on: CP315
Procedure, shortened: as §1

CP325 = tested on: CP325
Procedure, shortened: as §1

CP329 = tested on: CP329
Procedure, shortened: as §1

CP335 = tested on: CP335
Procedure, shortened: as §1

DFO2036 = tested on: DFO2036
Procedure, shortened: as §1

DIV14 = tested on: DIV14
Procedure, shortened: as §1
Potency means the concentration at half of the fitted maximal effect.

SMILES | Potency (CP247) | Potency (CP250) | outcome (CP252) | outcome (CP256) | Potency (CP260) | outcome (CP262) | Potency (CP265) | outcome (CP266) | Potency (CP268) | outcome (CP269) | Potency (CP286) | outcome (CP291) | outcome (CP297) | Potency (CP305) | outcome (CP315) | outcome (CP325) | outcome (CP329) | Potency (CP335) | Potency (DFO2036) | Potency (DIV14)
NNC(=O)CP(=O)(c1ccccc1)c1ccccc1 | inactive | inactive | inactive | inactive | inactive | inactive | inactive | inactive | inactive | inactive | inactive | inactive | inactive | inactive | inactive | inactive | inactive | inactive | inactive | inactive
CC(C)CCOC(=O)c1ccc(N(C)C)cc1 | inactive | inactive | inactive | inactive | inactive | inactive | inactive | inactive | inactive | inactive | inactive | inactive | inactive | inactive | inactive | inactive | inactive | inactive | inactive | inactive
CCS(=O)(=O)CCn1c([N+](=O)[O-])cnc1C | inactive | inactive | inactive | inactive | inactive | inactive | inactive | inactive | inactive | inactive | inactive | inactive | inactive | inactive | inactive | inactive | inactive | inactive | inactive | inactive
CCCC(O)C(CC)CO (centres undefined) | inactive | inactive | inactive | inactive | inactive | inactive | inactive | inactive | inactive | inactive | inactive | inactive | inactive | inactive | inactive | inactive | inactive | inactive | inactive | inactive
O=C(O)CCCCC1CCSS1 (centres undefined) | inactive | inactive | inactive | inactive | inactive | inactive | inactive | inactive | inactive | inactive | inactive | inactive | inactive | inactive | inactive | inactive | inactive | inactive | inactive | –
NC(=O)CC[C@@H](N)C(=O)O | inactive | inactive | inactive | inactive | inactive | inactive | inactive | inactive | inactive | inactive | inactive | inactive | inactive | inactive | inactive | inactive | inactive | inactive | inactive | inactive
CNc1c2c(nn1C)CCCC2 | inactive | inactive | inactive | inactive | inactive | inactive | inactive | inactive | inactive | inactive | inactive | inactive | inactive | inactive | inactive | inactive | inactive | inactive | inactive | –
O=C(O)Cc1ccc(CCNS(=O)(=O)c2ccc(Cl)cc2)cc1 | inactive | inactive | inactive | inactive | inactive | inactive | inactive | inactive | inactive | inactive | inactive | inactive | inactive | inactive | inactive | inactive | inactive | inactive | inactive | inactive
CC(C)CCCC(C)CCCC(C)CCCCC(C)CCCC(C)CCCC(C)C (centres undefined) | inactive | inactive | inactive | inactive | inactive | inactive | inactive | inactive | inactive | inactive | inactive | inactive | inactive | inactive | inactive | inactive | inactive | inactive | inactive | inactive
CCCCCCCCCCCCCCCCCCO | inactive | inactive | inactive | inactive | inactive | inactive | inactive | inactive | inactive | inactive | inactive | inactive | inactive | inactive | inactive | inactive | inactive | inactive | inactive | –
CC(C)C[C@@H](N)C(=O)O | inactive | inactive | inactive | inactive | inactive | inactive | inactive | inactive | inactive | inactive | inactive | inactive | inactive | inactive | inactive | inactive | inactive | inactive | inactive | inactive
Nc1ccc(C(=O)Oc2ccccc2)c(O)c1 | inactive | inactive | inactive | inactive | inactive | inactive | inactive | inactive | inactive | inactive | inactive | inactive | inactive | inactive | inactive | inactive | inactive | inactive | inactive | –
C[N+](C)(C)CC[N+]1(C)Cc2c(Cl)c(Cl)c(Cl)c(Cl)c2C1 | inactive | inactive | inactive | inactive | inactive | inactive | inactive | inactive | inactive | inactive | inactive | inactive | inactive | inactive | inactive | inactive | inactive | inactive | inactive | inactive
CCN(CC)S(=O)(=O)c1ccc(C(=O)O)cc1 | inactive | inactive | inactive | inactive | inactive | inactive | inactive | inactive | inactive | inactive | inactive | inactive | inactive | inactive | inactive | inactive | inactive | inactive | inactive | inactive
O=C(O)c1ccccc1OP(=O)(O)O | inactive | inactive | inactive | inactive | inactive | inactive | inactive | inactive | inactive | inactive | inactive | inactive | inactive | inactive | inactive | inactive | inactive | inactive | inactive | inactive
Cc1cc(C)nc(NS(=O)(=O)c2ccc(N)cc2)n1 | inactive | inactive | inactive | inactive | inactive | inactive | inactive | inactive | inactive | inactive | inactive | inactive | inactive | inactive | inactive | inactive | inactive | inactive | inactive | inactive
CN(C(=O)c1c(O)c2ccccc2n(C)c1=O)c1ccccc1 | inactive | inactive | inactive | inactive | inactive | inactive | inactive | inactive | inactive | inactive | inactive | inactive | inactive | inactive | inactive | inactive | inactive | inactive | inactive | inactive
O=C(O)COC(=O)Cc1ccccc1Nc1c(Cl)cccc1Cl | inactive | inactive | inactive | inactive | inactive | inactive | inactive | inactive | inactive | inactive | inactive | inactive | inactive | inactive | inactive | inactive | inactive | inactive | inactive | inactive
O=C1CC[C@@H](C(=O)O)N1 | inactive | inactive | inactive | inactive | inactive | inactive | inactive | inactive | inactive | inactive | inactive | inactive | inactive | inactive | inactive | inactive | inactive | inactive | inactive | inactive
Cc1cccc(C(=O)O)c1O | inactive | inactive | inactive | inactive | inactive | inactive | inactive | inactive | inactive | inactive | inactive | inactive | inactive | inactive | inactive | inactive | inactive | inactive | inactive | –
Nc1ccc(S(=O)(=O)c2ccc(N)cc2)cc1 | inactive | inactive | inactive | inactive | inactive | inactive | inactive | inactive | inactive | inactive | inactive | inactive | inactive | inactive | inactive | inactive | inactive | inactive | inactive | inactive
COC(=O)c1ccccc1C(=O)c1ccc(OCCN2CCCCC2)cc1 | inactive | inactive | inactive | inactive | inactive | inactive | inactive | inactive | inactive | inactive | inactive | inactive | inactive | inactive | inactive | inactive | inactive | inactive | inactive | –
CC(C(=O)O)c1ccc2c(c1)Cc1cccnc1O2 (centres undefined) | inactive | inactive | inactive | inactive | inactive | inactive | inactive | inactive | inactive | inactive | inactive | inactive | inactive | inactive | inactive | inactive | inactive | inactive | inactive | inactive
CCCCOC(=O)c1ccc(N)cc1 | inactive | inactive | inactive | inactive | inactive | inactive | inactive | inactive | inactive | inactive | inactive | inactive | inactive | inactive | inactive | inactive | inactive | inactive | inactive | inactive
CCCCCCCCCCCCCCCCC(C(=O)O)C(O)(CC(=O)O)C(=O)O (centres undefined) | 11.2 µM (active) | inactive | inactive | inactive | inactive | inactive | inactive | inactive | inactive | inactive | inactive | inactive | inactive | inactive | inactive | inactive | inactive | inactive | inactive | inactive
CC(C)=CCC/C(C)=C/CO | inactive | inactive | inactive | inactive | inactive | inactive | inactive | inactive | inactive | inactive | inactive | inactive | inactive | inactive | inactive | inactive | inactive | inactive | inactive | inactive
Cc1cccc(C)c1NC(=O)CC12CCCN1CCC2 | inactive | inactive | inactive | inactive | inactive | inactive | inactive | inactive | inactive | inactive | inactive | inactive | inactive | inactive | inactive | inactive | inactive | inactive | inactive | inactive
O=C(Cn1ccnc1[N+](=O)[O-])NCc1ccccc1 | inactive | inactive | inactive | inactive | inactive | inactive | inactive | inactive | inactive | inactive | inactive | inactive | inactive | inactive | inactive | inactive | inactive | inactive | inactive | inactive
Cn1c(=O)c2c(ncn2CCO)n(C)c1=O | inactive | inactive | inactive | inactive | inactive | inactive | inactive | inactive | inactive | inactive | inactive | inactive | inactive | inactive | inactive | inactive | inactive | inactive | inactive | inactive
O=C1c2cccc(O)c2C(=O)c2c(O)cccc21 | inactive | inactive | inactive | inactive | inactive | inactive | inactive | inactive | inactive | inactive | inactive | inactive | inactive | inactive | inactive | inactive | inactive | inactive | inactive | inactive
